For test [1], the target named is Arylsulfatase A (Homo sapiens) (UniProt P15289). Briefly: qHTS screen for enhancers of Arylsulfatase A (ASA1): LOPAC Validation Assay (AID 720538). To be noted: outcome: dose series up to 57.5 µM. Summed up:
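MLD patient fibroblasts (SV40, ASA-I179S), 1536-well; adhere 6 hrs; cpd 48h, 37 degree C, 5% CO2; pNCS 0.5mM final in lysis buffer, 14h RT; stop 1N NaOH final; fluor. Ex525/Em598.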

Test [2] is described as follows: qHTS for compounds that reverse cellular toxicity of Amyloid beta (A-beta) peptide in yeast: LOPAC Validation Assay (AID 720559).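 Also: plate controls were DMSO for no effect and equimolar ferric chloride plus clioquinol rescue for full effect.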 The essentials: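 Medium dispensed, compounds pinned, A-beta yeast suspension added; plates held at 30 C for 48 hr; absorbance measured at 600 nm to gauge growth; values scaled between DMSO and FeCl3/clioquinol (equimolar) controls.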

Test [3] can be described thus: qHTS for Activators of Parkin Expression: LOPAC Validation Assay (NLuc Reporter) (AID 720572; also: potency is read from the fitted curve at half-maximal effect). The essentials: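 NLuc signal, read 10 min after reagent and following a prior FLuc read, is normalized to DMSO (0) and positive controls (100%). Cells: neuronal Parkin-promoter coincidence reporter line; compounds tested 7-point, 24 h, 37 C, 5% CO2.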
For orientation: In qHTS, concentration-response curves come from the screen itself.

A short description of test [4]: qHTS for Activators of Parkin Expression: LOPAC Validation Assay (FLuc Reporter) (AID 720573). The essentials: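 Cells seeded, 24 h; compounds pinned, 7-pt dose response; 24 h at 37 C/5% CO2; volume reduced; FLuc reagent 10 min RT; luminescence read. Normalization: DMSO = 0, positive control = 100%.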
Test [5] addresses T1, Hexokinase-4 (Homo sapiens) + Glucokinase regulatory protein (Homo sapiens) (UniProt P35557+Q14397). As to the kind of experiment: qHTS assay for inhibitors of recombinant human GCK-GKRP interaction: Diaphorase-coupled assay (AID 743205). Summed up: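 25 mM Hepes pH 7.6, 5 mM glucose, 0.4 mM ATP, 4 U/ml G6PDH; 10 nM each GST-GCK/FLAG-GKRP. Kinetic fluorescence read, 1/min × 30 min. Normalized: DMSO ± enzyme = max/min.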

For test [6], the target named is T1, Hexokinase-4 (Homo sapiens) + Glucokinase regulatory protein (Homo sapiens). As to the kind of experiment: qHTS assay for inhibitors of recombinant human GCK-GKRP interaction: ADP-Glo assay (AID 743206).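 Also: plate controls were DMSO plus enzyme for no effect and no enzyme for full effect.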 The essentials: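 Pin-transferred compounds meet a 15 nM GST-GCK/15 nM FLAG-GKRP/2 uM S6P mix (dispense concentrations). ATP is then added to 0.4 mM final with 5 mM glucose, and the reaction runs 60 min at room temperature. ADP is quantified luminescently.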

Test [7] has the same target. Briefly: qHTS assay for inhibitors of recombinant human GCK-GKRP interaction: HTRF assay (AID 743207).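 Also: 0% = DMSO with GCK present and -100% = DMSO wells lacking GCK.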 The essentials:
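5 nM GST-GCK + 5 nM FLAG-GKRP + 2 uM S6P, pH 7.1 buffer (25 mM Hepes, 2 mM MgCl2, 25 mM KCl, 1 mM DTT, Tween/BSA); pin-transferred cpd; anti-FLAG XL665/anti-GST K; 60 min RT; HTRF.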

Test [8] can be described thus: qHTS Assay for Identifying Gametocytocidal Compounds (AID 743244).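 Also: % is scaled to controls: 0 for no effect and ±100 for the full control effect; actives lower the fluorescent signal which means gametocytes are killed.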 To be noted: P. falciparum 3D7 stage III-V gametocytes, alamarBlue, 72 h; max response: stronger effect = lower value. Summed up:
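P. falciparum 3D7 stage III–V gametocytes (20,000 cells/well) were exposed to compounds for 72 h at 37 °C, 5% CO2. AlamarBlue was then added for 24 h; decreased resorufin fluorescence (Ex 525/Em 598 nm) indicated loss of viability.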

The nature of test [9]: qHTS profiling of the MIPE4 collection as inhibitors of Plasmodium falciparum (3D7) proliferation (AID 743344; call rule not given here;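 also: scaled between DMSO vehicle wells and 0.29 µM artemisinin as full inhibition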). To be noted: P. falciparum 3D7 in erythrocytes, SYBR Green DNA fluorescence, 72 h; at 28.5 µM (top of the series) unless noted. Summed up:
(§1)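 Parasite DNA was quantified by SYBR Green I fluorescence (ex 485, em 535 nm) after overnight lysis in saponin/Triton buffer at room temperature. Cultures at 0.3% parasitemia and 2.5% hematocrit were first exposed to compound for 72 h at 37 C; signals were normalised to artemisinin (0.29 uM) and vehicle wells.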

A short description of test [10]: qHTS profiling of the MIPE4 collection as inhibitors of Plasmodium falciparum (DD2) proliferation (AID 743345; call rule not given here). To be noted: P. falciparum Dd2 in erythrocytes, SYBR Green DNA, 72 h; at 28.5 µM (top of the series) unless noted. The essentials: as §1
Test [11] can be described thus: qHTS profiling of the MIPE4 collection as inhibitors of Plasmodium falciparum (DD2) proliferation (Rep 2) (AID 743346; call rule not given here). To be noted: P. falciparum Dd2 in erythrocytes, SYBR Green DNA, 72 h; at 28.5 µM (top of the series) unless noted. The essentials: as §1
Test [12] can be described thus: qHTS profiling of the MIPE4 collection as inhibitors of Plasmodium falciparum (HB3) proliferation (AID 743347; call rule not given here;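 also: plate controls were DMSO vehicle wells for no effect and artemisinin wells for full effect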). To be noted: P. falciparum HB3 in erythrocytes, SYBR Green DNA, 72 h; at 28.5 µM (top of the series) unless noted. The essentials:
as §1

Test [13] in a line: qHTS profiling for inhibitors of Plasmodium falciparum (3D7) proliferation (AID 743322; call rule not given here;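 also: infected erythrocytes exposed to compound for 72 h before lysis; 100% = DMSO vehicle wells and 0% = 0.29 µM artemisinin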). To be noted: P. falciparum 3D7 proliferation; at 28.7 µM (top of the series) unless noted. The essentials:
as §1

A short description of test [14]: qHTS profiling for inhibitors of Plasmodium falciparum (DD2) proliferation (AID 743323; call rule not given here). To be noted: lower = more inhibition; at 28.7 µM (top of the series) unless noted. Summed up:
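SYBR Green fluorescence (ex 485, em 535 nm) of lysed cultures gives parasite DNA content; wells normalized to artemisinin (0.29 uM) and DMSO controls. Infected red cells: 0.3% parasitemia, 2.5% hematocrit, 72 h, 37 C.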

A short description of test [15]: qHTS profiling for inhibitors of Plasmodium falciparum (HB3) proliferation (AID 743324).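 Also: 100% = DMSO vehicle wells and 0% = artemisinin-treated control wells.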 To be noted: Plasmodium falciparum HB3 blood-stage proliferation; at 28.7 µM (top of the series) unless noted. The essentials:
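SYBR Green fluorescence (485 ex/535 em) of lysed cultures, incubated overnight at room temperature in the dark, quantifies parasite DNA. Infected erythrocytes at 0.3% parasitemia and 2.5% hematocrit were exposed 72 h; values normalized to DMSO and 0.29 uM artemisinin controls.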

Test [16] is described as follows: qHTS assay for small molecule agonists of the antioxidant response element (ARE) signaling pathway measured by Nrf2-dependant transcriptional activity (AID 720636; active = well fitted curve in the direction sought with a large enough effect in the repeat runs; an effect the other way counts as inactive or inconclusive;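 also: HepG2 cells with an ARE-driven luciferase reporter; % of control where 0% means no effect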). Summed up: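 Attachment 6 hr at 37 C, then compound versus DMSO vehicle for 16 hr in ARE-luc HepG2 cells (1% dialyzed FBS); luminescence recorded 30 min after ONE-Glo addition at room temperature.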

The nature of test [17]: qHTS assay for small molecule antagonists of the retinoid-related orphan receptor gamma (ROR-gamma) signaling pathway - cell viability counter screen (AID 720652; active = well fitted curve in the direction sought with a large enough effect in the repeat runs; an effect the other way counts as inactive or inconclusive;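 also: CHO reporter cells with doxycycline-induced ROR-gamma expression; compound exposure lasted 16 hr before ATP read; % is scaled to controls: 0 for no effect and ±100 for the full control effect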). The essentials:
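CHO RORE-LUC/TET-ROR line, 1,000 cells/well, 37 C 5% CO2 5 hr; cpd or DMSO + doxycycline induction, 16 hr. CellTiter-Glo, 30 min RT, luminescence = ATP content.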

Test [18] is described as follows: qHTS assay for small molecule agonists of the antioxidant response element (ARE) signaling pathway measured by Nrf2-dependant transcriptional activity - cell viability counter screen (AID 720653; active = well fitted curve in the direction sought with a large enough effect in the repeat runs; an effect the other way counts as inactive or inconclusive; also: % is scaled to controls: 0 for no effect and ±100 for the full control effect). To be noted: ARE-bla HepG2 viability, CellTiter-Glo ATP luminescence, 16 h; stronger effect = lower value. Summed up:
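ARE-bla HepG2 cells treated with compounds for 16 h at 37C; this counter screen measures viability as intracellular ATP by CellTiter-Glo luminescence after 30 min at room temperature.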

The nature of test [19]: qHTS assay for cell viability of HEK293 cells (AID 743288). Also: % is scaled to controls: 0 for no effect and ±100 for the full control effect; nearly all actives have a fitted effect of over 50% in size. To be noted: ATP luminescence (CellTiter-Glo), 18 h; max response: stronger effect = lower value. Summed up:
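Viable-cell counts were inferred from luciferase-based ATP content in HEK293 cells seeded at 2,000/well, pre-incubated ≥5 h, then dosed with DMSO-solubilised compounds for 18 h at 37 C.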

The nature of test [20]: qHTS assay for cell viability of the p53RE-bla HCT-116 cell line (AID 743292). Also: % is scaled to controls: 0 for no effect and ±100 for the full control effect; nearly all actives have a fitted effect of over 55% in size. Summed up: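 Compound-exposed HCT-116 (p53RE-bla) cells, 4,000 per well, were kept 16 h at 37 C following a 5 h preincubation. Cell number was estimated from total ATP by CellTiter-Glo luminescence read after 30 min at room temperature.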

Values joined by “and” are separate entries in the source; they are usually repeats but may differ in a detail not shown here. Identical values can stand only once. Inconclusive results are not listed. Active and inactive are the calls of the source. Unless noted, calls follow the shape of the dose curve; as a rule, active = well fitted curve in the direction sought with a large enough effect; inconclusive = small, poorly fitted or top-dose-only effect, or another doubt; inactive = no such curve, though single readings can be large; an effect the other way counts as inactive or inconclusive.

T1 sequence (P35557 whole entry, looked up): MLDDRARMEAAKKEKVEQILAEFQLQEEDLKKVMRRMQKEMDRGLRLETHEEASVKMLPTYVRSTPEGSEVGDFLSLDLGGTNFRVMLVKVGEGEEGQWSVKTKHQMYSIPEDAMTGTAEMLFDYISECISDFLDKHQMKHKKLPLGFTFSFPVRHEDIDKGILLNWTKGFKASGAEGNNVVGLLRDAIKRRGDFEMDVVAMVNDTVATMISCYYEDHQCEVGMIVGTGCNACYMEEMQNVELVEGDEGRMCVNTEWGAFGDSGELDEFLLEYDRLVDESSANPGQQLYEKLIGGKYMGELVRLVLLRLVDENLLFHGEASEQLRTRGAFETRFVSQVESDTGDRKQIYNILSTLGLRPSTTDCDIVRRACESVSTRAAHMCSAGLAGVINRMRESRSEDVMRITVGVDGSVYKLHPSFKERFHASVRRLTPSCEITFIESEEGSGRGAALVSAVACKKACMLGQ
T1 sequence (Q14397 whole entry, looked up): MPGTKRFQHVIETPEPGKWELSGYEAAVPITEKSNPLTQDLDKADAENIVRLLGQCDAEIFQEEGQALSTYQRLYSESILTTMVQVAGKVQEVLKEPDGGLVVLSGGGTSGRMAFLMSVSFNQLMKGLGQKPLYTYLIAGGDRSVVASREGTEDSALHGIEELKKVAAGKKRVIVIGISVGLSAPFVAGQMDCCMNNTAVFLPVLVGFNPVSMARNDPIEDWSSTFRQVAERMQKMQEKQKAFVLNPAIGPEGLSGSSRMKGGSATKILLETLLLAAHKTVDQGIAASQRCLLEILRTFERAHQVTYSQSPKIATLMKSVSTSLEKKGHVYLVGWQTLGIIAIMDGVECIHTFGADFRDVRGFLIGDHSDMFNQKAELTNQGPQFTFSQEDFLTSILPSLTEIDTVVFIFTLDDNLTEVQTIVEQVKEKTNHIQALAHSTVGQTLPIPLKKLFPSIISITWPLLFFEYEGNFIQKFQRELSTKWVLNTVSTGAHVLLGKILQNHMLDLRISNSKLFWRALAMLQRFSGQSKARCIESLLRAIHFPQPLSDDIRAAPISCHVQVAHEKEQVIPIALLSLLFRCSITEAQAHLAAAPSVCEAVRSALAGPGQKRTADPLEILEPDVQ
Arylsulfatase A (Homo sapiens), sequence (P15289 whole entry, looked up): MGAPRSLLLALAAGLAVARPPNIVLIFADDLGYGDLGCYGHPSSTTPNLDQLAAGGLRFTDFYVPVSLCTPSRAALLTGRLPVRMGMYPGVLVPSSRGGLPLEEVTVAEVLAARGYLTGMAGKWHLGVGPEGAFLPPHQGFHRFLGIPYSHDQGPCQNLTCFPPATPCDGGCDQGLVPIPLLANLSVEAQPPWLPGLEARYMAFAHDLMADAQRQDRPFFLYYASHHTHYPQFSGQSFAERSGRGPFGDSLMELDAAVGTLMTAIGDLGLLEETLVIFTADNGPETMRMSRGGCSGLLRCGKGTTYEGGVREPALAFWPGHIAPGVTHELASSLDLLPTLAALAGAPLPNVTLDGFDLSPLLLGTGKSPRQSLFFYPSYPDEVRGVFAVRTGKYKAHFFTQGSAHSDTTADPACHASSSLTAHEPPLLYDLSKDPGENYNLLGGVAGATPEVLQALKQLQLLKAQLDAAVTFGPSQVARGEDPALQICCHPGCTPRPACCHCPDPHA

For the compound `NNCCc1ccccc1`, the result in test [1], in test [2], in test [4], in [5], in [6] and in test [7] was inactive. The Potency entry in test [3] was “inactive”. Also, in test [8], the max response is -2.24% (inactive) and 11.6% (inactive). The parasite growth, % of DMSO control in [9] is 88.8%. In addition, the parasite growth remaining, % of DMSO control (lower = more inhibition) in test [10] stood at 24.6%. Further, the parasite growth, % of control (lower = inhibition) in [11] was determined as 79.6%.

As for `O=C(Nc1nc2ccccc2n1CCN1CCOCC1)c1cccc([N+](=O)[O-])c1`, the outcome in test [1], in test [2], in [5] and in [7] was inactive. In addition, the Potency entry in [3] was “inactive”. Moreover, the parasite growth, % of control (lower = inhibition) in test [11] is 17.9%.

For `Nc1nc2c(ncn2COCCO)c(=O)[nH]1`, the outcome in test [1], in test [2], in test [5] and in [7] was inactive. In addition, the max response in test [8] is 17.4% (inactive) and 18.4% (inactive). The same compound returned a parasite growth, % of DMSO control in test [9] of 96.7%. Besides, in [10], the parasite growth remaining, % of DMSO control (lower = more inhibition) came out at 97.6%. The parasite growth, % of control (lower = inhibition) in test [11] was determined as 124%. Moreover, the growth, % of control in [12] worked out at 99.6%.

For `CCC(C)N(C)C(=O)c1cc2ccccc2c(-c2ccccc2Cl)n1` (centres undefined), the outcome in test [1], in [2], in test [4], in test [5] and in test [7] was inactive. Further, the Potency in [3] was 20.6 µM (active). The max response in test [8] is 24.9% (inactive). This compound also registered a remaining parasite growth % (stronger effect = lower value) in test [13] of 86.5%. Further, in test [14], the activity, percent of control was determined as 80.9%. The same compound had a remaining proliferation (% of control), lower = more inhibition in test [15] of 42%. The parasite growth, % of DMSO control in test [9] was 39%. Further, the parasite growth remaining, % of DMSO control (lower = more inhibition) in test [10] was found to be 83.4%. Moreover, in test [11], the parasite growth, % of control (lower = inhibition) turned out to be 53.7%.

As for `N=c1nc(N2CCCCC2)cc(N)n1O`, the outcome in [1], in test [2], in [4], in test [5], in test [6] and in [7] was inactive. In test [3], the Potency result was “inactive”. The max response in test [8] is 1.66% (inactive) and 5.64% (inactive). This compound also had a parasite growth, % of DMSO control in test [9] of 6.29%. The parasite growth remaining, % of DMSO control (lower = more inhibition) in [10] came to 33.6%. The parasite growth, % of control (lower = inhibition) in test [11] came out at 7.66%. Besides, the growth, % of control in [12] came out at 3.91%.

For `CC(C[N+](C)(C)C)OC(N)=O` (centres undefined), the outcome in test [1], in test [2], in test [4], in [5] and in [7] was inactive. The Potency entry in test [3] is “inactive”. Besides, in test [8], the max response was 11.1% (inactive). In test [9], the parasite growth, % of DMSO control was 102%. The parasite growth remaining, % of DMSO control (lower = more inhibition) in test [10] worked out at 101%. For the same compound, the parasite growth, % of control (lower = inhibition) in test [11] amounted to 96.7%. The same compound came in with a growth, % of control in test [12] of 69.1%.

On to `CCOC(=O)C1=C[C@]2(CC)CCCN3CCc4c(n1c1ccccc41)[C@@H]32`, for which the outcome in test [1], in test [2], in test [4], in [5] and in test [7] was inactive. In test [3], the Potency result is “inactive”. In addition, in test [8], the max response was -1.66% (inactive). Also, in test [9], the parasite growth, % of DMSO control was 5.46% and 17.8%. Further, the parasite growth remaining, % of DMSO control (lower = more inhibition) in [10] is 8.67% and 83.7%. Besides, the parasite growth, % of control (lower = inhibition) in test [11] was 35.2% and 34.2%. Further, the growth, % of control in [12] was 10% and 13.6%.

In the case of `O=c1[nH]cnc2[nH]ncc12`, the outcome in test [1], in test [2], in [4], in [16], in test [17] and in [5] was inactive. The result in test [7] was inactive. Moreover, the Potency entry in test [3] and in [20] was “inactive” in each case. Further, the max response in test [18] is -4.44% (inactive); in [19], 10.5% (inactive).

For the compound `c1ccc([C@H]2CN3CCSC3=N2)cc1`, the result in test [1], in test [2], in test [4], in test [5] and in test [7] was inactive. Also, in test [3], the Potency result is “inactive”. For the same compound, the max response in test [8] is 4.37% (inactive). The parasite growth, % of DMSO control in [9] was 92.1%. Further, in test [10], the parasite growth remaining, % of DMSO control (lower = more inhibition) was 98.3%. Further, in test [11], the parasite growth, % of control (lower = inhibition) amounted to 63.1%.

(Values after PubChem BioAssay (NCATS).)
